# Experimental data reported in PMC4336329 (PLoS ONE, 2015).
# Out of some 310,000 compounds screened, about 14,000 (4.5%) showed an effect of 50% or more. The effect is printed as a negative number. What follows is part of a selection rich in strong results, with near analogues and random picks from the rest.
# Target: human ether-à-go-go-related gene (hERG) potassium channel (human, UniProt Q12809)
# Assay: primary screen, population patch clamp on CHO cells stably expressing hERG; higher = less effect of the substance
# 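Further: peak tail current of the secondary pulse compared with the same well before compound.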
# Sequence of human ether-à-go-go-related gene (hERG) potassium channel (Q12809 whole entry, looked up): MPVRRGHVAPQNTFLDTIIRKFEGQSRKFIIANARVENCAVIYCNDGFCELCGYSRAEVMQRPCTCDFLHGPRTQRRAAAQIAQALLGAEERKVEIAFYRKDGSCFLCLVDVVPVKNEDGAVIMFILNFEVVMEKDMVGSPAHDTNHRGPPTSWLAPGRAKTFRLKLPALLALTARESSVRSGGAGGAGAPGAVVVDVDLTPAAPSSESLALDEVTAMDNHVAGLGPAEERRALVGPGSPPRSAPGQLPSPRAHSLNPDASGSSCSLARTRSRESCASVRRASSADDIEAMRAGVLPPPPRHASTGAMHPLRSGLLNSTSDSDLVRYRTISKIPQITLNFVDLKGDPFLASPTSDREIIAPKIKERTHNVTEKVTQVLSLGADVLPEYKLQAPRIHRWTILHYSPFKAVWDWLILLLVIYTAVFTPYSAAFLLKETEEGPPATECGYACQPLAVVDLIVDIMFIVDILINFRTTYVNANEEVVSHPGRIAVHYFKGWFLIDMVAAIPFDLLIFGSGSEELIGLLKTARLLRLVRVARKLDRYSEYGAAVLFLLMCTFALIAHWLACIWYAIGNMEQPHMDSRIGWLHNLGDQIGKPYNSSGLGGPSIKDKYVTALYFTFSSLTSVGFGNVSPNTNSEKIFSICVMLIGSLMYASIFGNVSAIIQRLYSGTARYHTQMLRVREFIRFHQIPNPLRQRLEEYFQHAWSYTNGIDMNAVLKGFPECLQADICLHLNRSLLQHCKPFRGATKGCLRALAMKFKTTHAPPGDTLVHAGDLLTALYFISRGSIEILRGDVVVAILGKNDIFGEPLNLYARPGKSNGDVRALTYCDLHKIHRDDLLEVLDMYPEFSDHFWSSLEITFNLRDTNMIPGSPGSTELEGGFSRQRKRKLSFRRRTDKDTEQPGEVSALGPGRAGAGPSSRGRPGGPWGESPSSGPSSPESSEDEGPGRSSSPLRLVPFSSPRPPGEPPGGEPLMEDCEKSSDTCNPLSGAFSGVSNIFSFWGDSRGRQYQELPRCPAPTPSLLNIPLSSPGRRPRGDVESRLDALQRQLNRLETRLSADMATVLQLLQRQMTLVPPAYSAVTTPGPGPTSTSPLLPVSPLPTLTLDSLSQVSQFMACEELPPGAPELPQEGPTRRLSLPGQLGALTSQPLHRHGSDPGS
row,SMILES,"hERG current change (%, negative = inhibition) at 10uM [%]"
1,COc1ccc(C(=O)OCC(=O)Nc2sccc2C(N)=O)cc1OC,-0.284
2,Cc1ccc(N(Cc2ccccc2)C(=O)c2cc(S(=O)(=O)N3CCOCC3)ccc2F)cc1,-10.2
3,CCn1c(CN2CCN(C(=O)c3ccco3)CC2)nc2c1c(=O)n(C)c(=O)n2C,-16.4
4,O=C(NCCCN1CCCC1=O)c1ccc(OC(F)(F)F)cc1,-0.372
5,Cc1cccc(-c2nn(-c3ccccc3)cc2C(=O)NCC(c2cccs2)N2CCOCC2)c1 (stereo not drawn),-4.33
6,O=C(Cc1cccs1)N/N=C/c1ccccn1,-7.62
7,O=C(NCCc1ccc(Cl)cc1)C1CCN(S(=O)(=O)N2CCCCC2)CC1,-5.98
8,CCOC(=O)C(CCSC)NC(=O)CN.Cl (stereo not drawn),-6.89
9,CN(C)CC/C=C1/c2cc(F)ccc2Sc2ccc(Cl)cc21.Cl,-34.5
10,O=C(CN1CCN(S(=O)(=O)c2ccc(F)cc2)CC1)c1ccc(O)c(O)c1,-34.9
11,OCCC1CN(Cc2cnc(-c3ccccc3)s2)CCN1Cc1ccccc1 (stereo not drawn),-57.5
12,CCn1c(C)nc2cc(S(N)(=O)=O)ccc21,21.9
13,Cc1ccc(CNC(=O)c2ccccc2-n2cnnn2)cc1,9.73
14,CC1Sc2ccc(S(=O)(=O)NCc3ccccc3)cc2NC1=O (stereo not drawn),1.74
15,CCNC(=S)N1CCN(c2nc(CC)nc3sc4c(c23)CCCC4)CC1,-15.4
16,O=C(C1CCOCC1)N1CCCC(N2CCN(c3ccc(F)cc3)CC2)C1 (stereo not drawn),-3.64
17,COC(=O)C(CCSC)NC(=O)c1cccc([N+](=O)[O-])c1 (stereo not drawn),-12.1
18,COc1ccccc1Nc1nn2c(=O)c3ccc(C(=O)N4CCCCC4)cc3nc2s1,3.25
19,O=C(Nc1cccc(F)c1)c1cc(S(=O)(=O)N2CCOCC2)ccc1N1CCCC1,-34.2
20,C=CCC1Cc2c(Br)cccc2C(CC=C)N1 (stereo not drawn),-7.3
21,CCOc1cccc(-c2c(C(=O)N/N=C/c3cccnc3)nnn2-c2nonc2N)c1,-54
22,O=C(/C=C/c1ccc(F)cc1)NCC1(c2ccccc2)CCOCC1,-50.5

row,SMILES,"hERG current change (%, negative = inhibition) at 10uM [%]"
1,Cc1ccc(OCC(O)CN2CCN(CCO)CC2)c(C)c1.Cl (stereo not drawn),4.18
2,C/C=C(/C)C(=O)O[C@@H]1c2c(ccc3ccc(=O)oc23)O[C@@H]1C(C)(C)OC(=O)/C(C)=C\C,-0.936
3,O=C(Cn1nc(Cc2cccnc2)c2ccccc2c1=O)NCc1ccc2c(c1)OCO2,-25.8
4,CC(C)=CCN1CCN(Cc2cn(C(C)C)c3ccccc23)CC1CCO (stereo not drawn),-10.5
5,CCCC1Cc2nc(Cl)c(C#N)cc2CO1 (stereo not drawn),15.6
6,O=C(COC(=O)C1CC1)Nc1nc(-c2ccc(F)c(F)c2)cs1,4.93
7,CCCCNC(=O)CC1NCCNC1=O (stereo not drawn),22
8,Cl.N=c1n(CCCOc2ccc(Br)cc2)c2ccccc2n1CC(N)=O,-44.7
9,CC(=O)N1CCC2(CC1)C(C#N)=C(N)Oc1n[nH]c(C)c12,15.5
10,Cc1nn2c(N)c(C#N)cnc2c1-c1ccc(Cl)cc1,-0.156
11,Cc1ccc(S(=O)(=O)Nc2c(NC3CCCCC3)c3ccccc3oc2=O)cc1,-33.9
12,CCOc1ccccc1NC(=O)c1ccccc1-c1nc(-c2ccccc2OC)no1,-35.6
13,CCN(CC)C(=O)c1ccc2c(c1[N+](=O)[O-])C(=O)c1ccccc1C2=O,6.69
14,CCc1ccc2[nH]c(=O)c(CN(CCN(CC)CC)C(=S)NCc3ccco3)cc2c1,-67.9
15,COc1ccc(C(=O)Nc2ccc(S(=O)(=O)N3CCCCC3)cc2)cc1OC,-9.83
16,C=CCOC(=O)c1ccc(-n2cncn2)nc1,-4.47
17,CCN(CC)S(=O)(=O)c1ccc(C(=O)NCc2cccs2)cc1,-20.7
18,COc1ccc(CNCC(O)(c2ccc(F)cc2)c2ccc(F)cc2)cc1OC,-62.1
19,COc1ccc(C)cc1S(=O)(=O)Nc1cc(Cl)ccc1Cl,7.53
20,Cc1ccc(S(=O)(=O)N(C)c2ccc(OC(=O)CN3C(=O)NC4(CCCC4)C3=O)cc2)cc1,-14.4
21,O=C1C2CCCCC2C(=O)N1c1ccc(NC2CCN(Cc3ccccc3)CC2)c([N+](=O)[O-])c1 (stereo not drawn),-42.1
22,O=C(Nc1nnc(-c2ccco2)o1)c1cccc(N2C(=O)CCC2=O)c1,7.91

row,SMILES,"hERG current change (%, negative = inhibition) at 10uM [%]"
1,COc1ccc(/C=N/Nc2nnc(Cc3ccccc3)c(=O)[nH]2)cc1OC,-61.4
2,O=C(c1ccc(-c2ccc(Cl)cc2)o1)N1CCN(c2ccc([N+](=O)[O-])cc2Cl)CC1,3.9
3,CC1(C)CC(CC(=O)NNc2nc(-c3ccccc3)cs2)C(=O)O1 (stereo not drawn),-2.28
4,COc1ccc(CCNC(=O)COc2ncnc3ccccc23)cc1OC,16.3
5,COc1ccc(OC)c(C2=Nn3c(nnc3-c3ccco3)SC2)c1,-12.6
6,CC(C)CN1CCN(Cc2ccc(C#CC(C)(C)O)cc2)CC1CCO (stereo not drawn),8.57
7,COc1ccc(-c2nn(-c3ccccc3)cc2CO)cc1,4.56
8,O=C(c1ccncc1)N1CCN(CCc2ccccc2)CC1,-50.8
9,Cc1nn(-c2ccccc2)c(Cl)c1C(=O)N1CCN(c2ncnc3c2cnn3-c2ccccc2)CC1,-29.1
10,CC1=C(C(=O)N2CCCCC2)C2(CCC(C)CC2)OC1=O (stereo not drawn),-6.74
11,CC(C)COC(=O)C1C2C=CC3(CN(C4CCCC4)C(=O)C13)O2 (stereo not drawn),-15.4
12,Cc1ccc(C(c2nnnn2Cc2ccccc2)N2CCN(Cc3ccccc3)CC2)cc1 (stereo not drawn),-79
13,CC12CCC(=O)N1C(C(=O)Nc1cccc3ccccc13)CS2 (stereo not drawn),4.6
14,O=C(NCCN1CCCCC1)c1cc(Cl)ccc1Cl,1.65
15,Cn1c(=O)c2c(nc(CN3CCN(Cc4ccccc4)CC3)n2Cc2ccc(Cl)cc2)n(C)c1=O,-68
16,Cc1ccnc(SCC(=O)N2CCN(c3cccc(Cl)c3)CC2)n1,-25.2
17,Cc1cc(C(=O)C(C)Sc2cccc[n+]2[O-])c(C)n1-c1ccc(Cl)cc1 (stereo not drawn),-12.8
18,Cc1ncc(CN2CCC(C(=O)Nc3cccc(-c4cscn4)c3)CC2)cn1,-11.9
19,COc1ccc(Cl)c(N2CCN(CCCNC(=O)Nc3ccc(C)cc3)CC2)c1,-72.4
20,Cc1cc(C)n2nc(SCC(=O)Nc3ccccc3)nc2n1,-4.16
21,O=C(NCc1cccs1)[C@@H]1CSC2c3ccccc3C(=O)N21 (stereo partly drawn),8.92
22,Cn1c(CN2CCCCC2)nc2cc(NC(=O)c3ccccc3Cl)ccc21,-8.74

row,SMILES,"hERG current change (%, negative = inhibition) at 10uM [%]"
1,CC(=O)c1ccc(N2CCN(C(=O)C3(S(=O)(=O)c4ccc(Cl)cc4)CC3)CC2)cc1,-51.8
2,CN(C1CCCC1)C1CCN(C(=S)Nc2cc(F)cc(F)c2)CC1,-42
3,Cc1ccc(S(=O)(=O)Nc2nc(CN3CCOCC3)nc3sc(C)c(C)c23)cc1,-43
4,CCN(CC(=O)Nc1cc(Cl)ccc1C)C(=O)CN1C(=O)NC2(CCCC2)C1=O,8.3
5,Cl.O=C(O)C1=CCNCC1,17.6
6,O=c1c2[nH]c3ccc(Br)cc3c2ncn1Cc1ccncc1,-4.79
7,CN(C)S(=O)(=O)c1ccc(N=Cc2c(C(F)(F)F)[nH][nH]c2=O)cc1,23
8,COC(=O)c1cc(S(=O)(=O)NCC2CCN(CCc3ccc(OC)cc3)CC2)cn1C,-61.2
9,CCOc1ccc(C2CC(=O)N(Nc3ccc([N+](=O)[O-])cc3[N+](=O)[O-])C2=O)cc1 (stereo not drawn),-51.7
10,CCOc1ccc(/C=N/Nc2cc(C)nc(N3CCOCC3)n2)cc1,3.47
11,CC(CCc1ccccc1)NCC(O)COc1ccccc1 (stereo not drawn),-73.4
12,COc1ccc(CCNC(C)CCc2ccc(OC)cc2)cc1 (stereo not drawn),-13
13,CCc1ccc(OC)c(S(=O)(=O)Nc2ccccc2C)c1,3.86
14,COCCNC(=O)c1ccc2c(Cl)c3c(nc2c1)CCC3,-30.2
15,Cc1cc(Cl)cc(Br)c1OCCNCC(C)O (stereo not drawn),-18.7
16,CCCN1CCC(=O)N(CCSc2ccccc2)CC1,-15.1
17,O=C(c1cc([N+](=O)[O-])cc([N+](=O)[O-])c1)N1CCN(Cc2ccc3c(c2)OCO3)CC1,-58.2
18,COc1ccc(Br)c(C(=O)N2CCN(S(=O)(=O)/C=C/c3ccccc3)CC2)c1,-58.8
19,CCCC(c1nnnn1Cc1ccc(OC)cc1)N1CCN(C(=O)c2ccco2)CC1 (stereo not drawn),-51.3
20,CCOC(=O)C1(CCOC)CCN(Cc2ccc(C3CCCCO3)s2)CC1 (stereo not drawn),-21.4
21,CO/N=C/c1ccc(Oc2ccc(C)cc2)c([N+](=O)[O-])c1,12.1
